Measurements from PubChem BioAssay AID1508600 (Functional Genomics Laboratory (NCATS/FGL), 2020).
Hit rate of the full screen: of about 53,000 sequences, about 3,700 (7%) were called active. This is one part of a sample in which actives are shown more often than they occur. Unmarked numbers belong to inactive results.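 The calls were made as follows: active = gene knockdowns whose robust z-score for IL-1 alpha signal is at least 2 or at most -2, so actives lie on both sides; inactive = the rest.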

assay: Components of the Cytosolic LPS Sensing Pathway: Gene Identification via Genome-wide siRNA Screen; settings: RAW264.7 macrophages, IL-1a HTRF, actives lie on both sides, screened at 100 nM (by protocol), cells primed 5 h with Pam3CSK4 first;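 also: robust z of the log signal after scaling to non-targeting control siRNA wells of the plate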
Summary of the method: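 Supernatant IL-1a by HTRF from RAW264.7 cells primed with Pam3CSK4 (5 hours) and transfected with LipidA (24 hour) after 48h siRNA knockdown at 100 nM; cell viability checked with CellTiter-Glo.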

Row | Sequence | z-score
1 | GGUUAUUCUGGUACAGGUUTT against Fndc3a | 0.191
2 | GGAUCAUGCAAACCAAAGCTT against 4930522H14Rik | 0.193
3 | GAUUCAGCAUUAUUUCUGUTT against Olfr980 | 0.524
4 | GGUUCACGAGCUAAGCUGUTT against Sec23b | -1.07
5 | GCUACAGUUUGUGGGUGACTT against Zmynd15 | 0.11
6 | GGAGAGGAAAAUUGUAUUUTT against Alox12 | -0.037
7 | GGUAAAGCAGUACCUUUCUTT against Mitf | 2.53 (active)
8 | GGUCAGUCAACAUGAACUUTT against Acad9 | 0.0973
9 | GGCUUUGUUAGUCUAUGACTT against Dzip1l | -0.552
10 | CGCAGAUGAUUAAGUUGGUTT against Olfr1000 | 0.961
11 | CCCACAGAAUCACUCCAAGTT against Utp14a | -0.211
12 | GGAUUUGUCAAUGCAAUAATT against Olfr1012 | -2.68 (active)
13 | GGACAGAUCUUUGAAGCAGTT against Vps18 | -1.7
14 | GGAGAAGAAUUCUUACAGGTT against Fbxo16 | 0.468
15 | GGGAAAGAAUUGGAUUGAATT against N4bp2l1 | -2.31 (active)
16 | GGAACACCUACAGUAUAAATT against Cdc123 | -0.39
17 | CCCAUGUUUAUGUUGCUGATT against Olfr467 | 0.251
18 | CGCACAUGAAGCCACAUAUTT against Plekhb1 | -0.176
19 | GGAUUGAAACAGAUGAGAGTT against Gtf2e1 | 0.833
20 | CCCGCUAUUACGUUUUUCUTT against Mtarc2 | -0.498
21 | GGGCUUCAACACUGAGAAGTT against Arl4d | -1.04
22 | GGCCACAUUGUCCUAUCAGTT against Cdh16 | 0.0595
23 | UUCCAUUCAUAUGUCUUGATT against Tas2r109 | 0.00348

Row | Sequence | z-score
24 | GCAAAGUCCAGUGAACAACTT against Gtse1 | -1.15
25 | GGACAAGUUUGACUGUUACTT against Als2cl | 0.158
26 | GCCUCAUCGUUGCUGACUATT against Pde3b | -2.04 (active)
27 | GCGACAAUAUGAGUCACCUTT against Fsd1 | -2.07 (active)
28 | GGGCAGACCUAAUAGCUUATT against Cycs | 0.707
29 | GGACUCAACUGCACUGUUGTT against Izumo4 | -2.37 (active)
30 | GGAGCCCUGUGUCUUGAGUTT against Ccl19 | -0.39
31 | GCUGAUUUCUCAAACAUGATT against Serpinb10 | -0.489
32 | GCUACGAGCAGUUUUUAUUTT against Ptgs1 | 0.885
33 | GGUUCCUUAAUUUAUUGCCTT against Fbxl22 | 2.31 (active)
34 | GGAUGUUAAAGCCAUAUACTT against Msh6 | -0.788
35 | GGAGACCCUGGUGAGAAGATT against Emid1 | 0.26
36 | GGAAAACACGAGUUUCCCUTT against Arrdc4 | 1.56
37 | GCUUGUAGGUGGAUACAUGTT against Slc30a4 | -0.161
38 | GGAUUGGCAAGCAGCUAACTT against Dnase2a | -2.08 (active)
39 | GGCAAGCCAGAGAAACUGATT against Rbm42 | 6.18 (active)
40 | GGCGAAAAUUACUCGAAAGTT against Penk | 0.941
41 | GGACGAACAGUAUUAUACUTT against Lhx5 | 2.11 (active)
42 | GGCCACCUUCUUUGAGGUATT against Snai1 | 1.11
43 | GGGAAAAGAUUCAGCUAGATT against Ntn4 | -1.16
44 | GGAGAUACAUUGGUAGGUATT against Idua | -0.469
45 | GCAUUAGGAAUUCAAUUAGTT against Adamts1 | 0.813
46 | GCAGACAUUGCACAAACCCTT against Ankrd10 | 0.355

Row | Sequence | z-score
47 | GGUGCAGAGCUUGAGAUGATT against Anks3 | -0.729
48 | CCUGACGAUCAAAUCACUGTT against Mvb12a | 0.0387
49 | CCACUUAUAACUCAUAGUUTT against Ugt2b34 | 0.0725
50 | GCUAGUGUGAUACCAUUUATT against Nab1 | 1.63
51 | CAUGAUAGCGAUAGCAAUCTT against Olfr507 | 0.0127
52 | CGGCUUGGACAGAUUUAUCTT against Rer1 | 0.0516
53 | CCUUGUACCCAGUAAAGUCTT against Mab21l4 | 0.586
54 | GACGAUCAAGAUAUGAUGGTT against Olfr196 | 0.259
55 | CCGUUGACCUGAAAAGGAATT against Clic4 | -0.0288
56 | GGUCCUCUGGUUCAACAUUTT against Olfr638 | -0.405
57 | CCUAUCUCCCUGUUCGAUATT against Rab36 | -1.01
58 | GGUUUUAUCUCUUGUGCCCTT against Myl10 | -0.565
59 | GGAAAAACGAUACUUGAUUTT against Gria3 | -0.751
60 | GGGACAAAGAGAUACACAUTT against 9530056K15Rik | 1.11
61 | CCAGAGGUCUCUAUUAAGATT against Cad | -0.0939
62 | GAUGGUGUCUAGUGAGAGCTT against Oxct2b | -2.01 (active)
63 | GGUUCCUUCGUGAAUGUCATT against Glp1r | 0.0826
64 | GGAGUAGAUGACAACACUATT against Defb19 | -0.401
65 | GGGAAAGAUAAGCUCAAGGTT against Sh2d2a | 1.32
66 | GGGUGAUAAAAUUCAGAUUTT against Gpr88 | 2.07 (active)
67 | CCUGGAGAUUCAGUACGAATT against Krt25 | 1.55
68 | GGAAGGUUUGUUUUGUUUGTT against Slc24a3 | 0.0291
